High-throughput results from PubChem BioAssay.
Compounds with a hit are over-represented: about 12% of the library has one in this group of screens.
G9a block: G9a (human) methyltransferase inhibition. Q96KQ7. G9a H3K9 monomethylation, AlphaScreen, 2 h. Potency, µM (titrated, usually from 102 µM), inactives show at the highest dose activity, negative = inhibition, usual class: inhibitors. 8.8% of 350,000 active. AID 504332; further: on the % scale 0 is the no-effect control and ±100 the full control effect; nearly all actives have a fitted effect of over 75% in size
Target sequence (Q96KQ7 913-1193 limits assumed): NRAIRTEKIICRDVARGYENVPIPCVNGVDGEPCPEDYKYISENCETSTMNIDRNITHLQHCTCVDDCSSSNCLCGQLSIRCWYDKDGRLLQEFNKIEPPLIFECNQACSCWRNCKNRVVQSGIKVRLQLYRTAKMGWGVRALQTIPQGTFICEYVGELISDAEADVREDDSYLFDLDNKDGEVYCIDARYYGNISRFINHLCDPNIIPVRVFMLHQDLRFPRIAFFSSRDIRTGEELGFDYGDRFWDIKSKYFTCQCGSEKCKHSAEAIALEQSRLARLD
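Readings reflect AlphaScreen signal from monomethyl-H3K9 antibody detection. HMT at 20 nM; substrate b-H3K9 500 nM; cofactor SAM 20 uM; 2 h RT reaction; compounds tested as titrations in qHTS with 15 min preincubation.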
Sfp PPTase inh: blocks B. subtilis Sfp PPTase activity. Potency, µM, for inactives: largest response in the series, negative = inhibition, hits mostly inhibitors. Q9F4F7. AID 1490. 3.5% of 310,000 active. Biochemical Sfp PPTase activity, qHTS;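 further: the enzyme is Sfp with the accession as filed and its product quenches rhodamine fluorescence; 0% = enzyme reaction without inhibitor and -100% = no enzyme wells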
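Fluorescence-quenching assay: 15 nM Sfp-PPTase preincubated 15 min at room temperature with compound, then 5 uM rhodamine-CoA and 12.5 uM BHQ-2-labelled YbbR peptide added. Fluorescence (ex 525/em 598 nm) read at start and after 30 min; difference gives rate.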
BAZ2B block: inhibitors of human BAZ2B bromodomain | Potency, µM (titrated, usually from 114 µM), for the others: top-dose activity change, negative = inhibition, most hits filed as inhibitors | AID 504333 | 4.4% of 360,000 active | Q9UIF8 | AlphaScreen BAZ2B-H3K14Ac peptide displacement; further: on the % scale 0 is the no-effect control and ±100 the full control effect; nearly all actives have a fitted effect of over 60% in size
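In this displacement format the biotinylated H3(5-23) peptide acetylated at Lys14 serves as ligand at 50 nM, with BAZ2B at 50 nM in PBS pH 7.4 containing 0.01% Tween-20. Donor and acceptor beads are 10 ug/mL final.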
JMJD2A Tudor: blocks the human JMJD2A Tudor domain. O75164. AlphaScreen JMJD2A-Tudor / H3K4me3 peptide binding. Potency, µM (top dose mostly 114 µM), for the others: top-dose activity change, negative = inhibition, hits mostly inhibitors. 4.4% of 390,000 active. AID 504339; further: on the % scale 0 is the no-effect control and ±100 the full control effect; nearly all actives have a fitted effect of over 50% in size
HP1b chromo inh: HP1-beta chromodomain-methylated histone interaction inhibition; AlphaScreen HP1-beta / biotin-H3K9me3 peptide binding; 0.56% of 390,000 active; P83916; Potency, µM (titrated, usually from 114 µM), inactives show top-dose activity change, negative = inhibition, usual class: inhibitors; AID 540317; further: nearly all actives have a fitted effect of over 70% in size
Target sequence (P83916 whole entry, looked up): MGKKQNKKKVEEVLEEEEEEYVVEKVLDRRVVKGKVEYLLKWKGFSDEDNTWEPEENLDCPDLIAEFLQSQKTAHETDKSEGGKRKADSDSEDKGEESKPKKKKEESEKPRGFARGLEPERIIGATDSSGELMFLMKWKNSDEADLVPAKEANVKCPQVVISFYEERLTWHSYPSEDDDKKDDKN
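HP1-beta protein (50 nM final) preincubated 30 min at room temperature with biotinylated H3(1-18)K9me3 peptide (50 nM) in PBS pH 7.4, 0.01% Tween-20, then compound added for 30 min. AlphaScreen streptavidin donor/nickel chelate acceptor beads (10 ug/mL final), 30 min dark, luminescence read.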
L3MBTL1 inh: L3MBTL1 (human) inhibition. AlphaScreen L3MBTL1–H3K9me1 peptide binding. Potency, µM (doses to about 57.1 µM), without a hit: at the highest dose activity, negative = inhibition, usual class: inhibitors. 0.66% of 230,000 active. AID 485360; further: on the % scale 0 is the no-effect control and ±100 the full control effect; nearly all actives have a fitted effect of over 60% in size
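Read-out is AlphaScreen signal from streptavidin donor and nickel chelate acceptor beads (10 ug/mL final each) bridging L3MBTL1 (50 nM) and biotinylated K9-monomethylated H3(1-15) peptide (75 nM), after 30 min compound exposure at room temperature.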
* marks the source's active call; other numbers are inactive results; ? = inconclusive; · = not tested or not shown; [ ] = another dose, or the depositor's remark. The call rests on the fitted dose curve; in most records, active means well fitted curve in the direction sought with a large enough effect; inconclusive means small, poorly fitted or top-dose-only effect, or another doubt; inactive means no such curve, though single readings can be large; an effect the other way counts as inactive or inconclusive. Potency means the concentration at half of the fitted maximal effect.

SMILES | G9a block | Sfp PPTase inh | BAZ2B block | JMJD2A Tudor | HP1b chromo inh | L3MBTL1 inh
CCCNC(=O)c1cccc(Cn2cc(Br)c([N+](=O)[O-])n2)c1 | -11% | 9% | -1% | 2% | 24% | 1%
CCOc1ccc(C(=O)Nc2cccc(C)n2)cc1 | 50µM* | 4% | -9% | -23%[11.4 µM] | 30% | -5%
O=S(=O)(c1cccc(F)c1)N1CCC(Oc2ccc(-n3cnnn3)cc2)CC1 | -36%[59 µM] | · | -3% | -2% | 49% | ·
CCC(=O)N1N=C(c2ccc(C)cc2)CC1c1ccco1 (stereo not given) | 45µM* | -4% | -25% | -11% | 21% | -14%
CCN(Cc1ccccc1)C(=O)/C=C/c1ccccc1[N+](=O)[O-] | -47% | 18% | 89µM* | -21% | 40% | -2%
O=C(Nc1ccccc1)C1=C(c2ccccc2)S(=O)(=O)CCS1(=O)=O | 28µM* | 13µM* | -14% | -2% | 55% | -2%
O=c1c2ccccc2nc(SCc2cn3ccsc3n2)n1-c1ccccc1 | 10µM* | -8% | ? | ? | 2% | -13%[11.4 µM]
COc1cccc(-n2cnc(=O)c3cccnc32)c1 | 5%[59 µM] | 8% | 2% | -3% | 37% | 5%
Cc1ccc2[nH]c(=O)c(C(c3nnnn3C3CCCC3)N(Cc3cccnc3)Cc3ccco3)cc2c1 (stereo not given) | -44% | -12% | -35% | ? | 0% | -1%
O=C1CN(C(=O)COc2ccc(Br)cc2F)c2ccccc2N1 | 45µM* | 2% | 9% | -17% | 22% | 0%
Cc1ccc(CNC(=O)c2cc3c(=O)n(Cc4cccnc4)ccc3nc2C)cc1 | 0%[59 µM] | · | -15% | -15% | 29% | ·
O=C1[C@@H]2[C@H]3[C@H](O)[C@H](O)C/C(=N/OC[C@@H](O)COCc4ccco4)[C@H]3CC[C@H]2C(=O)N1c1ccc(F)cc1F | · | 13% | · | · | · | ·
CCOC(=O)c1c(C)oc2ncnc(Nc3ccc(OC)c(OC)c3)c12 | 8%[59 µM] | · | 2% | -12% | 14% | ·
[O-]/C(=C(\C(=S)NCc1ccco1)[n+]1ccccc1)c1ccccc1Br | ? | 13µM* | ? | -20% | -1% | -2%
CCOc1nc(C#N)nc(N(c2ccccc2)c2ccccc2)n1 | · | · | · | -24%[57.1 µM] | 16%[57 µM] | ·
O=C(NCCOc1ccccc1-c1ccccc1)c1ccco1 | 21% | 10% | -15% | -11% | -25% | 6%
CS(=O)(=O)N(Cc1ccccc1)c1ccc(C(=O)NCCSCc2ccco2)cc1 | 6%[59 µM] | 28µM* | ? | ? | -3% | ?
Cn1c(=O)c(CCc2ccccc2)nc2cnc(N3CCNCC3)nc21 | 22%[12.7 µM] | 0% | · | · | · | ·
COc1ccc(CNS(=O)(=O)CCNC(=O)c2ccccc2)cc1 | -6% | · | 7% | -7% | 31% | -5%
CC(=O)Nc1ccc(N/C(=N\S(=O)(=O)c2ccccc2)c2ccccc2)cc1 | 21% | 11% | -5% | -8% | 21% | ·
O=C(O)c1cc(NN=Nc2ccc(Br)cc2)cc([N+](=O)[O-])c1 | 32µM* | 7% | -11% | ? | -2% | -6%
COc1cc2c(cc1OC)C(c1cc3ccc(C)cc3[nH]c1=O)N(C(=O)c1ccco1)CC2 (stereo not given) | ? | -10% | -36% | ? | ? | ·
COc1ccc(C(=O)n2nc(-c3ccco3)nc2N)cc1 | 18µM* | 14% | -10% | ? | -12% | -5%
N#Cc1c(-c2ccco2)cc(C2CC2)nc1SCC(=O)c1ccccc1 | ? | 35µM* | -1% | 0% | 32% | -4%
N#CC1=C(N)C(C#N)(C#N)C2(CCC3(CC2)OCCO3)C2CC3(CC=C12)OCCO3 (stereo not given) | -2%[59 µM] | 3% | 100µM* | -15% | 33% | 0%
COc1ccc(-c2c(C#N)c(SCC(=O)Nc3ccccc3C)nc(C)c2C(=O)Nc2ccccc2)cc1OC | -6%[59 µM] | · | -1% | -7% | 21% | ·
Fc1cccc(NC(=S)N2CCn3cccc3C2c2cccnc2)c1 (stereo not given) | 50µM* | 2% | ? | -32% | -5% | ·
